In PubChem BioAssay (NCI):
The panel holds about 83,000 compounds, 20% with a hit somewhere; the sample as a whole holds those more often.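 The test compound was applied at a single concentration to cells in 96-well plates for 48 hours, and percent growth was recorded.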 The source made the active and inactive calls. The calls were made as follows: active = growth percent below 10; inactive = the rest.

What follows are compounds tested on HL-60(TB) leukemia (assay: NCI-60 one-dose screen, 48 h (100 = growth as untreated, 0 = no growth, -100 = all killed)). Conditions: 10 µM unless noted.
For O=C(Cn1ccnc1)Nc1ccc(-c2nc3ccccc3s2)cc1, the growth was 77.3% (inactive).
For N[C@@H](CC/[N+]([O-])=N/O)C(=O)O, the growth was 110% (inactive).
In the case of O=C(Nc1ccccc1O)c1ccc(CNC(=O)c2ccsc2Nc2ccnc(C(F)(F)F)c2)cc1, the growth is reported as 7.44% (active).
In the case of O=C(CCc1nc2sc3c(c2c(=O)[nH]1)CCC3)NCc1cn(-c2ccccc2)nc1-c1ccccc1, the growth is reported as 98.7% (inactive).
With O=C(/C=C\c1ccccc1Cl)c1ccccc1 the growth was 110% (inactive).
In the case of CCOc1ccc(NC(=O)c2cc(OC)c(OC)c(OC)c2)cc1, the growth is reported as -8.94% (active).
CCOC(=O)/C(C#N)=C1/NNC(=Nc2cccnc2)S1 was tested, and the growth was 102% (inactive).
For CC(C)(C)OC(=O)N1CCc2c(sc3ncnc(N/N=C/c4ccccc4Br)c23)C1, the growth was 94.8% (inactive).
COc1cc2oc(-c3cccc(C(=O)Nc4ccccc4)c3)cc(=O)c2c(O)c1OC was tested, and the growth was 92.7% (inactive).
C=C(C[n+]1ccccc1)[C@@H]1CC[C@]2(C(=O)OC)CC[C@]3(C)[C@H](CC[C@@H]4[C@@]5(C)CCC(=O)C(C)(C)[C@@H]5CC[C@]43C)[C@@H]12 was tested, and the growth was 58% (inactive).
In the case of Cc1ccc2nc(-c3ccc(C(=O)N/N=C/c4ccc([N+](=O)[O-])cc4)cc3)[nH]c2c1, the growth is reported as 103% (inactive).
C#Cc1ccc(NC(=O)Cc2ccc(/C=C/C(=O)c3nccn3C)cc2)cc1 was tested, and the growth was 16.5% (inactive).
In the case of CC(C)NC(=O)OCc1c(COC(=O)NC(C)C)c(-c2ccc(Cl)cc2)n2c1CCC2, the growth is reported as 43.9% (inactive).
With O=C1Nc2ccccc2/C1=C/C(=N/c1nnc(-c2ccccc2)s1)c1ccccc1 the growth was -32.9% (active).
In the case of CN1CCN(Cc2ccc(NC(=O)c3cc(C#Cc4cnc(N)c5ncccc45)n(C)n3)cc2C(F)(F)F)CC1, the growth is reported as 107% (inactive).
Cn1cnc2nc[nH]c2c1=S was tested, and the growth was 108% (inactive).
In the case of COc1ccc(/C(=C\c2cc(OC)c(OC)c(OC)c2)C(=O)N2CCN(c3ccccc3)CC2)cc1O, the growth is reported as 106% (inactive).
CC1=CC(C)=Nc2ccc(Cl)cc2N1 was tested, and the growth was 101% (inactive).
With O=C(COc1ccc(Cl)cc1Cl)N1N=C(c2ccc(Cl)cc2Cl)CC1(O)c1cc(F)c(Cl)cc1Cl (stereo not given) the growth was -97.5% (active).
For CCCCCCCCCCCCNc1ncnc2[nH]ncc12, the growth was 74.4% (inactive).
COc1ccc(C(=O)n2nc(-c3ccccc3)nc2N)cc1OC was tested, and the growth was 80% (inactive).
O=C1NC(=S)NC(=O)C1CC(=O)n1c(-c2ccccc2)nc2ccccc21 was tested, and the growth was 104% (inactive).
For COC(=O)c1cc2cc(-c3ccc(OC)cc3)cnc2[nH]1, the growth was -2.68% (active).
COc1cc(/C=C/c2cc(/C=C/c3ccc(O)c(OC)c3)n(C(=O)Nc3ccc(C)cc3C)n2)ccc1O was tested, and the growth was -30.4% (active).
In the case of CCCCC1COc2cccc3c(SCC(=O)N(C)c4cccc(Cl)c4)cc[n+]1c23 (stereo not given), the growth is reported as 102% (inactive).
In the case of CC(C)OC(=O)Nc1cc(F)c(F)cc1F, the growth is reported as 98.6% (inactive).
With O=c1c2c3c(sc2n2cnnc2n1Cc1ccccc1)CCCC3 the growth was 84.3% (inactive).
With Clc1ccc2[nH]c3c(NCCCN4CCOCC4)ncnc3c2c1 the growth was 36.3% (inactive).
In the case of O=C1/C(=C\c2cn(-c3nc(N4CCOCC4)nc(N4CCOCC4)n3)c3ccccc23)c2ccccc2N1c1c(Cl)cccc1Cl, the growth is reported as 64.7% (inactive).
For N#CCCN1C/C(=C/c2ccc(Cl)cc2)C(=O)/C(=C/c2ccc(Cl)cc2)C1, the growth was -16.5% (active).
For CC12CC3CC1C(C(=O)O2)C3C(=O)O (stereo not given), the growth was 95.6% (inactive).
For Cc1ccc(OCCOCCOCCOc2ccc(C)n(O)c2=S)c(=S)n1O, the growth was 37.6% (inactive).
O=C(N/N=C\c1cc(Br)ccc1O)c1ccncc1 was tested, and the growth was -27.5% (active).
N#C/C(=C\c1ccc(F)cc1)n1nc2cccc(F)c2n1 was tested, and the growth was 8.65% (active).
With COc1ccc(/C=N/NC(=O)c2ccc(-n3cc(-c4ccccc4)nn3)cc2)cc1OC the growth was 94.2% (inactive).
With CNC(=O)c1cc(Oc2ccc3c(c2)sc2nc(-c4ccc(NC(C)=O)cc4)cn23)ccn1 the growth was 44.2% (inactive).
In the case of NS(=O)(=O)c1ccc(NCC(=O)Nc2ccc(-c3nc4ccccc4s3)cc2)cc1, the growth is reported as 33.4% (inactive).
In the case of O=C1OC(c2ccc(-c3ccccc3)cc2)=C/C1=C/c1c(Cl)cccc1Cl, the growth is reported as 77.8% (inactive).
CN(C)CCCn1c2c(c3ccc(N4CCNCC4)cc3c1=O)C(=O)c1ccccc1-2 was tested, and the growth was 8.73% (active).
With C=CN(C(=O)N1CCN(c2cc3c(cc2F)c(=O)c(C(=O)O)cn3C2CC2)CC1)c1nc(-c2ccc(OC)cc2)cs1 the growth was -22.9% (active).
